# Test results from the supplement of paper PMC6555819.
# Assays:
# Test in all cases: PBM binding z-score (relative to random genomic background probes); higher = stronger binding; sequences stand for … in GC…GCGATTGACAGCGTAGAATGAAGG
# [1] = system: PPARg:RXRa DBDmut IVT, anti-RXR (DBD mutation: RXRa K156A/R161A, NR concentration 270 nM, RXRa partner concentration 90 nM)
# Method in brief: (§1)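 On custom Agilent 4×180K arrays, double-stranded probes with 34-nt variable regions carried direct-repeat seeds, single-nucleotide variants, half-site ablations or random human genomic background. Ligand-free nuclear receptor dimers were applied for 1 h, and binding was read with antibodies against each partner (one per run). Binding z-scores come from regression-normalized fluorescence, with the random background probes as reference.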
# [2] = system: PPARg:RXRa IVT, anti-PPARg (NR concentration 270 nM, RXRa partner concentration 90 nM)
# Method in brief: as §1
# [3] = system: PPARg DBDmut:RXRa IVT, anti-PPARg (DBD mutation: PPARg1 K132A/R137A, NR concentration 270 nM, RXRa partner concentration 90 nM)
# Method in brief: as §1
# [4] = system: PPARg DBDmut IVT, anti-PPARg (DBD mutation: PPARg1 K132A/R137A, NR concentration 270 nM)
# Method in brief: as §1
# [5] = system: PPARg homodimer (NR concentration 180 nM)
# Method in brief: as §1
# [6] = system: PXR:RXRa (NR concentration 270 nM, RXRa partner concentration 90 nM)
# Method in brief: as §1
# [7] = system: PXR homodimer (NR concentration 270 nM)
# Method in brief: as §1
# [8] = system: RARa:RXR (NR concentration 270 nM, RXRa partner concentration 90 nM)
# Method in brief: as §1
# [9] = system: RARa homodimer (NR concentration 270 nM)
# Method in brief: as §1
# [10] = system: RARb:RXRa (NR concentration 270 nM, RXRa partner concentration 90 nM)
# Method in brief: as §1
# [11] = system: RARb homodimer (NR concentration 270 nM)
# Method in brief: as §1
# [12] = system: RARg:RXRa (NR concentration 270 nM, RXRa partner concentration 90 nM)
# Method in brief: as §1
# [13] = system: RARg homodimer (NR concentration 270 nM)
# Method in brief: as §1
# [14] = system: RXRa DBDmut IVT, anti-RXR (DBD mutation: RXRa K156A/R161A, NR concentration 90 nM)
# Method in brief: as §1
# [15] = system: RXRa homodimer (NR concentration 180 nM)
# Method in brief: as §1
# [16] = system: THRa:RXRa (NR concentration 90 nM, RXRa partner concentration 90 nM)
# Method in brief: as §1
# [17] = system: THRa homodimer (NR concentration 90 nM)
# Method in brief: as §1
# [18] = system: VDR homodimer (NR concentration 270 nM)
# Method in brief: as §1
Sequence,PBM binding z-score [1],PBM binding z-score [2],PBM binding z-score [3],PBM binding z-score [4],PBM binding z-score [5],PBM binding z-score [6],PBM binding z-score [7],PBM binding z-score [8],PBM binding z-score [9],PBM binding z-score [10],PBM binding z-score [11],PBM binding z-score [12],PBM binding z-score [13],PBM binding z-score [14],PBM binding z-score [15],PBM binding z-score [16],PBM binding z-score [17],PBM binding z-score [18]
CCTCCTAGGTCATGGTCAGCTAATCTACAGTATG,3.36,3.76,0.488,0.0352,1.57,1.77,0.241,2.36,1.05,4.02,3.55,3.91,4.49,1.04,2.93,3.09,1.92,0.641
GCTTACGGGTCAAAGGCTATAGCATGAATAGAAT,3.78,4.33,0.463,0.898,1.36,3.22,0.0124,4.4,-0.0609,3.69,2.54,4.79,4.31,1.73,6.17,2.45,-0.68,0.708
AGTATGAGGTTATACGTAGATCAGGGAAGAAAGT,1.1,0.98,0.752,0.274,0.842,1.25,0.582,1.66,0.209,1.58,0.828,1.81,1.26,1.67,2.18,2.4,0.869,0.823
CGTCAGAGTTCAACTAAGGTAACGTAAAGCACGC,0.228,1.32,0.422,0.416,2.24,5.76,6.21,4.1,1.3,4.73,3.58,5.39,6.02,4.87,5.49,5.18,1.68,4.58
CCTACTGGGCCAAAAAGGGCATTGATGCCGATAA,3.27,2.46,-1.19,-0.893,0.55,-0.0509,-0.102,-0.0363,-0.572,1.49,1.32,0.413,0.776,-0.51,0.0736,0.26,-0.987,0.107
CAAACTAGGTCTCGAAAGGTCAAAGTCGAATGAC,5.54,5.71,2.45,0.645,3.86,5.61,2.13,6.33,2.57,4.4,4.49,5.71,5.18,1.18,6.53,3.97,1.2,2.67
ATATGTAGGTTAGCGGGTCATTCAGTTTGCGCAT,7.62,7.02,2.14,1.79,2.58,3.07,5.07,2.89,1.16,2.31,2.65,2.83,2.37,1.42,2.77,2.06,1.08,2.76
CAGCCTAGGTCAGGGCCTGTATAGGAGGAACGTT,1.45,1.31,-0.895,-1.4,0.134,0.236,-0.76,0.971,-1.2,3.33,2.38,2.68,3.88,-0.731,1.46,1.88,-0.108,-0.924
CCTTACGGGTCACGAGGTTCTAGCACGACGAGCG,4.32,5.09,0.979,-0.156,2.86,4.06,-0.111,5.48,0.989,4.41,3.27,5.61,5.78,1.49,6.58,3.25,0.28,1.86
GTACCAAGGTGAATCGGTCGTTGATGAGTAGGCG,1.93,2.44,-0.354,-0.848,-0.00106,-0.262,-0.354,0.293,-0.11,1.67,1.27,1.17,1.01,-0.343,0.482,1.49,0.486,-0.443
CGTCCAAGGTCAGAGAGGTCAGTGAATGCCGAGT,3.16,3.45,0.28,-0.412,5.38,6.23,12.3,5.74,3.8,5.21,5.19,6.25,6.97,3.52,5.73,4.19,2.86,5.68
TCGAGTAGGTTACCAAGGGGGCATTCAGCTTTCT,3.32,4.07,4.92,5.1,1.17,2.98,0.477,2.6,-0.167,1.98,1.98,4.64,1.87,1.26,1.98,2.16,0.891,2.16
ATCTCTAGGTAGAGATAGTTCAGTGAATGCAAAT,-0.289,0.0847,0.624,0.987,0.293,0.338,0.253,0.641,0.194,0.242,0.368,0.166,0.357,-0.163,0.115,0.148,-0.22,0.338
TGTCAAAGTTCAAGGGTAACGTAAGTATCCACAC,-0.0175,4.63,1.78,1.04,2.41,4.83,2.3,4.95,0.926,5.05,3.92,5.81,6.14,3.72,5.45,2.89,0.138,3.21
ATCGAAAGGACGACGAGGTGAGTATACACCGTTT,-0.481,0.315,0.774,0.683,-0.198,-0.109,-0.293,0.0451,0.198,1.1,0.685,1.09,1.42,-0.192,0.371,1.42,0.601,0.0497
ACTGTTAGTTGACTTAGGGCAACCGATACGACGC,0.0464,0.607,0.909,0.844,0.977,0.277,0.341,0.582,0.354,1.04,1.09,1.22,1.25,0.609,0.472,1.51,0.731,0.453
GCAGATAGGTAATACAAGGTGAAAGTCCGATTGT,0.315,0.869,0.607,0.154,0.298,0.645,0.172,0.91,0.423,0.412,0.807,0.57,0.471,-0.0602,0.646,4.12,0.853,0.0811
AATACAGTGTCATCGTAGGCCAGAGTACGCACAG,0.125,1.2,1.33,-0.183,-0.106,0.441,-0.156,0.969,0.337,1.21,0.72,0.907,1.24,0.561,0.84,1.81,-0.754,0.395
AGAATGAGGTTAATATCAGGGAAACAGAATACAT,2.82,2.7,1.02,0.794,0.975,1.2,0.575,1.74,1.04,1.55,0.835,1.84,1.48,1.22,2.14,2.36,0.795,0.82
CGTCCAAGGTCATAGTAGGTCAGTGAAGACAGAT,4.15,5.33,1.45,-0.159,2.97,5.67,2.73,5.14,1.92,5.12,4.63,6.11,6.44,4.14,6.11,4.94,2.97,3.93
TCCGCTAGGTCAACGATGGTCAGCTAATCTGCTA,3.72,3.71,-0.291,-0.242,0.617,1.19,-0.762,1.69,-0.297,4.13,3.45,3.93,4.83,1.1,2.23,3.06,1.03,-0.0724
TAGCCTAGGTCATGCGGGCCAGTATGGTGTCGGC,1.73,2.9,-0.0668,-0.181,0.816,1.42,-0.582,2.52,-0.311,3.65,2.86,4.2,4.58,0.269,3.23,2.96,1.07,0.682
TCTTGTACATCAAAGGTTAAGAAAGCCGAAGCCT,1.6,1.77,1.53,0.483,1.01,1.73,0.178,2.66,0.601,2.15,1.84,1.84,1.06,1.09,2.7,1.48,-0.039,0.246
CAAACTAGGTCACGAAAAGTCAAAGTCGAATGAC,8,9.2,4.41,4.13,2.52,2.27,0.426,3.44,0.939,4.58,3.38,4.82,5.38,1.53,3.85,3.35,1.25,0.644
ATCTGTAGGTAAAGTTCAGTGAAAGATCGATAGA,1.48,2.2,1.04,0.902,1.06,1.41,1.84,0.99,0.559,2.53,2.24,1.86,2.25,1.35,1.16,0.595,-0.247,1.83
GCGACTGGGGCAAAGCAGGTTACCAAAAGGTTGG,4.78,3.6,-0.303,-0.695,-0.131,0.48,-0.452,0.862,-0.773,1.02,1.39,0.739,0.527,-0.337,0.52,3.28,-0.199,-0.329
ATCTCTACGTAAAGTTCAGTGAAAGATCGATAGA,-0.332,0.634,1.64,1.55,1.75,1.93,1.97,1.39,1.12,3.02,2.6,2.27,2.86,1.51,1.2,0.674,-0.289,2.27
GATACAGGGTCAGCTAGATGCCAGAGTATGGAAA,1.35,2.42,0.251,0.266,3.16,2.14,-0.221,3.4,0.348,3.98,2.84,4.95,4.12,1.23,4.38,2.87,0.0826,0.494
CCTTACGGGTCACGAGGTTAAAGCACGACGAGCG,3.53,5.39,0.774,0.583,4.94,4.93,0.408,6.28,1.03,4.76,3.99,6.28,5.56,2.06,6.97,3.82,0.843,2.06
